Compound activity (PubChem BioAssay)
hcDAF12 agonist: activates DAF-12 receptor from parasite H. contortus; HEK293 hcDAF-12 lit1-tk-luc reporter, luminescence; 0% DMSO, 100% Δ7-dafachronic acid; activation, % at 6.8 µM; hit rate 1.4% among 370,000;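 active = activation above the mean of all tested compounds plus 3 SD, cut at about 5.5% in these data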;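 note: 100% = response to 3 µM Δ7-dafachronic acid high control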
DAX1 inh-1: NR0B1 (DAX1) inhibition | P51843 | HEK293 Gal4-DAX1 luciferase reporter, luminescence | inhibition, % at 6.75 µM | hit rate 0.99% among 340,000;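 active = inhibition above the mean over all tested compounds plus 3 SD, cut at about 4.2% in these data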;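 note: 0% = DAX1-transfected cells with DMSO and 100% = empty-vector control cells with DMSO; inhibition shows as a rise in luminescence from relieved DAX1 repression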
SMARCA2 activ: SMARCA2 function activation, primary screen; MG213 cells, MMTV-luciferase reporter, dexamethasone, overnight; activation, % at 9.1 µM; hit rate 1% among 370,000; AID 652017; in the data active = activation above about 7.8%;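 note: 0% = vehicle wells and 100% = reference activator wells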
ssDAF-12 act: activators of S. stercoralis DAF-12 nuclear receptor | HEK293 ssDAF-12/GRIP1 lit1-tk-luc reporter, luminescence; % of 3 µM dafachronic acid response | activation, % at 6.8 µM | hit rate 1% among 370,000;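 active = activation above the mean over all tested compounds plus 3 SD, cut at about 0.9% in these data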;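 note: 0% = DMSO-only wells and 100% = 3 µM delta7-dafachronic acid wells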
DAX1 inh-2: DAX1 (NR0B1) inhibition, primary screen; HEK293T StAR-luciferase reporter, SF-1/DAX-1 repression relief; hit rate 1.1% among 370,000; inhibition, % at 6.8 µM;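 active = inhibition above the mean over all tested compounds plus 3 SD, cut at about 3.6% in these data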;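 note: 0% = DAX-1 cells with DMSO and 100% = cells lacking DAX-1 with DMSO; higher inhibition means more luminescence from relief of DAX-1 repression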
hgDAF12 agonist: hgDAF-12 agonism, primary luciferase screen; activation, % at 6.8 µM; hit rate 1.8% among 370,000; HEK293 GAL4-hgDAF12 UAS-luciferase reporter, agonist luminescence; normalized to butyrate control;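 active = activation above a cutoff set at the mean of all screened compounds plus 3 SD, cut at about 10% in these data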;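 note: 0% = DMSO wells and 100% = sodium butyrate wells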
hgDAF12 ag: hgDAF-12 agonism, confirmation assay. hit rate 80% among 3,300. activation, % at 6.8 µM. shares compounds with hgDAF12 agonist. HEK293 GAL4-hgDAF12 luciferase reporter, agonist mode; percent of butyrate response;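 active = mean activation over triplicate wells above the hit cutoff derived from the earlier primary screen, cut at about 11% in these data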;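 note: 0% = DMSO low control and 100% = 2 mM sodium butyrate high control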
LXR ag 2: activates human LXR-beta, counter-screen for DAF-12 agonists; shares compounds with hgDAF12 agonist; HEK293 Gal4-LXR luciferase reporter, 24 h; activation, % at 6.8 µM; 3,300 tested, under 10 active; AID 743051;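 active = mean activation of the triplicate above a set limit carried over from the primary screen, none filed active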
Target sequence (P55055 whole entry, looked up, the tested form may be a part): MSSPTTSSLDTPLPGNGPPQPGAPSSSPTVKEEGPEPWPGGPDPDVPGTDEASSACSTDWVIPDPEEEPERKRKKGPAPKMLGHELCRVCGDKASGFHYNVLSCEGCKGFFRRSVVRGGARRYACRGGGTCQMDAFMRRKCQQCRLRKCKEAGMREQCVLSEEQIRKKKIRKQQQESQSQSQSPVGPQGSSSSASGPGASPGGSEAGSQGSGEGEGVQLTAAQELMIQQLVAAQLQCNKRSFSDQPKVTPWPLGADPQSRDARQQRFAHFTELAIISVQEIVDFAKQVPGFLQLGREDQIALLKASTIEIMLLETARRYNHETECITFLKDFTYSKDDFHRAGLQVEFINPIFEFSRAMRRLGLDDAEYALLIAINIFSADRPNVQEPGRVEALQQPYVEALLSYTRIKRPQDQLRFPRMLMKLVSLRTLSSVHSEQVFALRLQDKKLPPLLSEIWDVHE
* marks the source's active call; other numbers are inactive results; . = no result shown. In the library only some 4.8% were active in any assay of this set; here they are far more common.

SMILES | hcDAF12 agonist | DAX1 inh-1 | SMARCA2 activ | ssDAF-12 act | DAX1 inh-2 | hgDAF12 agonist | hgDAF12 ag | LXR ag 2
CCOc1ccc(NC(=O)c2ccco2)cc1 | 2 | 0 | 6 | 0 | 4 | 15* | 13* | 1
O=C(c1ccc(Cl)cc1)c1coc2ccc(O)cc12 | 3 | 3 | 6 | 0 | 3 | 17* | 18* | 1
NC(=O)c1ccc(-c2noc(-c3ccccc3F)n2)cc1 | 5.6* | -3 | 6 | 0 | 2 | 15* | 13* | 1
Cc1ccc(Nc2nc(N)nc(CSc3ncccn3)n2)cc1 | 3 | 2 | 4 | 1 | 2 | 16* | 14* | 1
C/C(=N/N=C1/NC(=O)CC(C(=O)Nc2ccccc2)S1)c1cccs1 (stereo unspecified) | 0 | -1 | 0 | -1 | 0 | 13* | 0 | 0
Cc1ccc2nc(-c3ccc4c(c3)NC(=O)CO4)cn2c1 | 4 | 3 | 6 | 0 | 4.5* | 14* | 14* | 1
O=C(Nc1ccc2ccccc2c1)c1cccc2ccccc12 | 0 | 0 | 2 | 0 | 2 | 8 | . | .
O=C(NCCSc1ccccc1)c1ccccc1F | 5.8* | 3 | 2 | -1 | 2 | 13* | 13* | 1
O=C(Nc1ccccc1Cl)c1ccc(Cl)cc1Cl | -1 | 1 | 4 | -1 | 0 | 4 | . | .
C/C(=N\NC(=O)c1ccco1)c1ccc(NC(=O)c2ccccc2)cc1 | 1 | 0 | 5 | 0 | 2 | 14* | 6 | 0
Cc1ccc(NC(=O)CCc2c(C)nn(-c3ccc(N4CCCCC4)nn3)c2C)cc1C | -1 | 1 | 6 | -1 | 2 | 3 | . | .
CC1CCN(C(=O)CCc2nnc(-c3ccccc3)o2)CC1 | 1 | 0 | 3 | 0 | 1 | 14* | 11* | 0
O=C(Nc1ccc(Cl)cc1Cl)C1=Cc2ccccc2OC1 | 5 | 3 | 5 | 0 | 3 | 14* | 18* | 1
COc1cc(CNc2ccc3c(c2)CCC3)cc(OC)c1O | 0 | 0 | 3 | -1 | 1 | 0 | . | .
NC(=O)c1cc(N)ccc1N1CCCCC1 | 0 | . | 0 | -2 | -1 | 22* | 1 | 0
CCCC(C)NC(=O)CC1Oc2ccccc2NC1=O (stereo unspecified) | -2 | . | -6 | -1 | 1 | 2 | . | .
O=C(c1ccccc1)c1ccc(N2CCOCC2)c(F)c1 | 1 | 1 | 3 | -2 | 2 | 16* | 14* | 1
O=C(CCNC(=O)Cn1ccc2ccccc2c1=O)NCCCN1CCN(c2ccc(F)cc2)CC1 | -1 | 0 | 0 | -1 | 0 | 0 | . | .
CC1CCc2c(C(=O)Nc3nccs3)csc2C1 (stereo unspecified) | 0 | -1 | 7 | -1 | 0 | 8 | . | .
O=C(NC(=S)Nc1ccccc1O)c1ccc(Cl)cc1Cl | 6.5* | 0 | 3 | 1 | 1 | 14* | 9 | 0
CCCn1nc(NC(=O)COC)c2cc3cccc(C)c3nc21 | -1 | 0 | 4 | -1 | 0 | 14* | 1 | 0
COC(=O)[C@]12C[C@H](CC(=O)NCc3ccc(OC)c(OC)c3)C(=O)N(CCC3=CCCCC3)C1=C[C@H](C(C)(C)C)O[C@@H]2C | -2 | . | -6 | -1 | -1 | 0 | . | .
COC(=O)C1=C(C)N(Cc2ccccc2C(F)(F)F)C(=NCc2ccc(OC)cc2)NC1c1ccccc1C(F)(F)F (stereo unspecified) | -2 | . | -5 | -1 | -1 | 0 | . | .
O=C(Nc1nccs1)c1ccc(-c2ccc([N+](=O)[O-])cc2)o1 | 4 | 0 | 6 | 0 | 2 | 18* | 12* | 1
Cc1cccc(NC(=O)Cn2nnc(-c3ccccc3F)n2)c1C | -2 | . | -5 | -1 | -1 | 2 | . | .
SMILES | hcDAF12 agonist | DAX1 inh-1 | SMARCA2 activ | ssDAF-12 act | DAX1 inh-2 | hgDAF12 agonist | hgDAF12 ag | LXR ag 2
CC1=CC(=C2C(=O)c3ccccc3C2=O)C=C(C)N1Cc1ccco1 | 3 | 2 | 1 | 0 | 3 | 16* | 13* | 1
Cc1cc(C)c2c(CN(C)Cc3ccccc3)cc(=O)oc2c1 | -2 | . | 6 | 0 | 1 | 13* | -2 | 0
COc1ccc(-n2c(SCC(=O)N3CCCCC3C)nnc2-c2ccncc2)cc1 (stereo unspecified) | -2 | . | -1 | -1 | -1 | -1 | . | .
COC(=O)c1cc2c(c3c4cc(F)ccc4n(S(=O)(=O)c4ccccc4)c13)C(=O)N(C)C2 | 0 | . | -2 | -1 | 0 | 0 | . | .
CC(=O)Nc1ccc(NC(=S)NC(=O)C2CC2)cc1 | 2 | 0 | -1 | 0 | 2 | 1 | . | .
CN1CCN(c2ccc(NC(=O)c3cccs3)cc2)CC1 | 4 | 5.7* | 4 | 0 | 4.3* | 15* | 12* | 1
CCOC(=O)c1sc2nc(-c3cccnc3)ccc2c1N | 5 | 1 | 1 | 0 | 3 | 22* | 17* | 1
Brc1ccc(/C=N/Nc2ccccn2)cc1 | 2 | 1 | 3 | 1 | 2 | 15* | 11* | 0
CCCC[C@H](C(=O)N(C)c1ccccc1)[C@@H](O)c1ccc(Cl)cc1 | -1 | . | -3 | 0 | -1 | 2 | . | .
CCOc1ccc(C(=O)/C=C/c2ccc(SC)cc2)cc1 | -1 | 0 | -1 | -2 | -1 | -3 | . | .
CCCCOCCCNC(=O)C[C@H]1C[C@@]2(C(=O)OC)C(=C[C@H](C3CCCC3)O[C@@H]2C)N(Cc2ccccc2)C1=O | -1 | . | -8 | -1 | 1 | 0 | . | .
O=C(c1ccccc1)c1cnc(-c2ccccc2)s1 | 3 | 9.3* | 3 | 0 | 3 | 16* | 18* | 1
COc1cccc(C(=O)Nc2ccc3c(c2)OCO3)c1OC | 5.8* | 1 | 3 | 1 | 1 | 14* | 14* | 1
O=C1/C(=C/c2ccc(O)cc2)COc2ccccc21 | 2 | 1 | 2 | -1 | 1 | 15* | 12* | 1
Nc1ncc(Br)cc1N=Cc1ccccc1 | 6.0* | 1 | 0 | 0 | 3 | 18* | 10 | 1
CN1CCN(c2ccc(NC(=O)COc3ccccc3)cc2Cl)CC1 | 1 | 1 | 1 | 1 | 3 | 15* | 14* | 0
CCCCCc1c(C)nc(SCC(=O)O)[nH]c1=O | -1 | 1 | 0 | -1 | 1 | 0 | . | .
C/C(=N\NC(=O)c1cccs1)C(C)(C)C | 1 | 2 | 3 | -1 | 3 | 18* | 1 | 0
CCCCCCn1c(-c2ccc(Cl)cc2Cl)csc1=Nc1ccccc1 | 0 | . | 0 | 0 | 0 | 2 | . | .
